PubChem BioAssay (NCI)
The panel holds about 83,000 compounds, 20% with a hit somewhere; the sample as a whole holds those more often.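 How to read the values: 0–100, growth inhibition (40 = 60% inhibited); 0, no net growth; -100 to 0, cell death (-40 = 40% of starting cells died; -100 = all dead).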 Unmarked numbers belong to inactive results. Calls of active or inactive are those of the source. The calls were made as follows: active = growth percent below 10; inactive = the rest.

What was measured:
Assay in all cases: NCI-60 one-dose screen, 48 h (100 = growth as untreated, 0 = no growth, -100 = all killed)
Details in all cases: 10 µM unless noted
DU-145 prostate = tested on: DU-145 prostate
K-562 leukemia = tested on: K-562 leukemia
MALME-3M melanoma = tested on: MALME-3M melanoma
MDA-MB-231 breast = tested on: MDA-MB-231 breast
RXF 393 renal = tested on: RXF 393 renal
SF-268 CNS = tested on: SF-268 CNS
SF-295 CNS = tested on: SF-295 CNS
SF-539 CNS = tested on: SF-539 CNS
UACC-257 melanoma = tested on: UACC-257 melanoma
M14 melanoma = tested on: M14 melanoma

**Q.** For `CN(C)C1CN(C(=O)c2cc(-c3ccc4ncnc(N5CCc6cc(F)c(Cl)cc65)c4c3)cnc2N)C1`, which growth (DU-145 prostate) is on record?
**A.** 9.86% (active)

**Q.** And the growth (K-562 leukemia)?
**A.** 23.8%

**Q.** What about the growth (MALME-3M melanoma) of the same compound?
**A.** -21.2% (active)

**Q.** What about the growth (MDA-MB-231 breast) of the same compound?
**A.** 27.8%

**Q.** And the growth (RXF 393 renal)?
**A.** -32% (active)

**Q.** What about the growth (SF-268 CNS) of the same compound?
**A.** 18.4%

**Q.** And the growth (SF-295 CNS)?
**A.** 8.16% (active)

**Q.** And the growth (SF-539 CNS)?
**A.** -1.35% (active)

**Q.** What about the growth (UACC-257 melanoma) of the same compound?
**A.** 16.4%

**Q.** What about the growth (M14 melanoma) of the same compound?
**A.** 9.34% (active)

**Q.** For `O=C(CSc1nnnn1-c1ccccc1)Nc1ccc(Oc2ccccc2)cc1`, which growth (DU-145 prostate) is on record?
**A.** 111%

**Q.** What about the growth (K-562 leukemia) of the same compound?
**A.** 120%

**Q.** And the growth (MALME-3M melanoma)?
**A.** 133%

**Q.** What about the growth (MDA-MB-231 breast) of the same compound?
**A.** 94.2%

**Q.** And the growth (RXF 393 renal)?
**A.** 111%

**Q.** And the growth (SF-268 CNS)?
**A.** 101%

**Q.** And the growth (SF-295 CNS)?
**A.** 100%

**Q.** And the growth (SF-539 CNS)?
**A.** 111%

**Q.** And the growth (UACC-257 melanoma)?
**A.** 96.2%

**Q.** And the growth (M14 melanoma)?
**A.** 111%

**Q.** How did the growth (DU-145 prostate) turn out when `CC[C@@H](C(=O)[C@@H](C)[C@@H](O)[C@H](C)[C@@H]1O[C@@H]([C@@H](CC)C(=O)ONC(=O)c2ccccc2O)CC[C@@H]1C)C1O[C@]2(C=CC(=O)[C@]3(CC[C@@](C)([C@H]4CC[C@](O)(CC)[C@H](C)O4)O3)O2)[C@H](C)C[C@@H]1C` (stereo not given in full) was run?
**A.** 40.3%

**Q.** What about the growth (K-562 leukemia) of the same compound?
**A.** 28.6%

**Q.** What about the growth (MALME-3M melanoma) of the same compound?
**A.** 4.34% (active)

**Q.** And the growth (MDA-MB-231 breast)?
**A.** 50.9%

**Q.** And the growth (RXF 393 renal)?
**A.** 35.2%

**Q.** What about the growth (SF-268 CNS) of the same compound?
**A.** 54.2%

**Q.** What about the growth (SF-295 CNS) of the same compound?
**A.** 44.7%

**Q.** And the growth (SF-539 CNS)?
**A.** 27.5%

**Q.** And the growth (UACC-257 melanoma)?
**A.** 38.3%

**Q.** And the growth (M14 melanoma)?
**A.** 63.6%

**Q.** Which growth (DU-145 prostate) does the source give for `Cc1c2cnccc2c(C)c2c1c1cc(CO)ccc1n2C` here?
**A.** -0.903% (active)

**Q.** And the growth (K-562 leukemia)?
**A.** 1.71% (active)

**Q.** And the growth (MALME-3M melanoma)?
**A.** -87.6% (active)

**Q.** And the growth (MDA-MB-231 breast)?
**A.** -52.1% (active)

**Q.** What about the growth (RXF 393 renal) of the same compound?
**A.** -84.7% (active)

**Q.** And the growth (SF-268 CNS)?
**A.** -28.8% (active)

**Q.** What about the growth (SF-295 CNS) of the same compound?
**A.** -26.6% (active)

**Q.** And the growth (SF-539 CNS)?
**A.** -68% (active)

**Q.** And the growth (UACC-257 melanoma)?
**A.** -52.7% (active)

**Q.** And the growth (M14 melanoma)?
**A.** -90.9% (active)

**Q.** Which growth (DU-145 prostate) does the source give for `COc1ccc(C/C(C)=C(\c2ccc(Cl)cc2)c2ccc(OCCN3CCCC3)cc2)cc1` here?
**A.** 98.5%

**Q.** And the growth (K-562 leukemia)?
**A.** 13%

**Q.** And the growth (MALME-3M melanoma)?
**A.** 93.5%

**Q.** And the growth (MDA-MB-231 breast)?
**A.** 85.7%

**Q.** What about the growth (RXF 393 renal) of the same compound?
**A.** 64.1%

**Q.** And the growth (SF-268 CNS)?
**A.** 86.5%

**Q.** And the growth (SF-295 CNS)?
**A.** 99.2%

**Q.** And the growth (SF-539 CNS)?
**A.** 88%

**Q.** What about the growth (UACC-257 melanoma) of the same compound?
**A.** 93.5%

**Q.** What about the growth (M14 melanoma) of the same compound?
**A.** 62.9%

**Q.** How did the growth (DU-145 prostate) turn out when `c1csc(-c2cn3nc(-c4c[nH]c5ccccc45)sc3n2)c1` was run?
**A.** 13.4%

**Q.** What about the growth (K-562 leukemia) of the same compound?
**A.** 15.6%

**Q.** And the growth (MALME-3M melanoma)?
**A.** 23.7%

**Q.** And the growth (MDA-MB-231 breast)?
**A.** 22.9%

**Q.** What about the growth (RXF 393 renal) of the same compound?
**A.** 34.4%

**Q.** What about the growth (SF-268 CNS) of the same compound?
**A.** 46.1%

**Q.** And the growth (SF-295 CNS)?
**A.** 14.4%

**Q.** What about the growth (SF-539 CNS) of the same compound?
**A.** -12.8% (active)

**Q.** What about the growth (UACC-257 melanoma) of the same compound?
**A.** 60.1%

**Q.** And the growth (M14 melanoma)?
**A.** 8.8% (active)

**Q.** What does the source list for `Cn1cc(-c2nc3c(F)cc4[nH]ncc4c3c3c2CCCC3)c(C(F)(F)F)n1`?
**A.** growth (DU-145 prostate): 52.3%; growth (K-562 leukemia): 19.3%; growth (MALME-3M melanoma): 59.7%; growth (MDA-MB-231 breast): 48.9%; growth (RXF 393 renal): 23%; growth (SF-268 CNS): 47.7%; growth (SF-295 CNS): 49.2%; growth (SF-539 CNS): 27.9%; growth (UACC-257 melanoma): 53.5%; growth (M14 melanoma): 30.1%

**Q.** What does the source list for `CNC(=O)c1cc(Oc2ccc3c(c2)sc2nc(-c4cc(C(F)(F)F)cc(C(F)(F)F)c4)cn23)ccn1`?
**A.** growth (DU-145 prostate): 67.7%; growth (K-562 leukemia): 29.4%; growth (MALME-3M melanoma): 47.1%; growth (MDA-MB-231 breast): 48.2%; growth (RXF 393 renal): 79.8%; growth (SF-268 CNS): 65.1%; growth (SF-295 CNS): 36.2%; growth (SF-539 CNS): 52.4%; growth (UACC-257 melanoma): 34.5%; growth (M14 melanoma): 69.3%

**Q.** For `COc1cc(C[C@H]2COc3cc(O)cc(O)c3C2=O)ccc1O`, which growth (DU-145 prostate) is on record?
**A.** 43.1%

**Q.** What about the growth (K-562 leukemia) of the same compound?
**A.** 9.86% (active)

**Q.** What about the growth (MALME-3M melanoma) of the same compound?
**A.** 62%

**Q.** What about the growth (MDA-MB-231 breast) of the same compound?
**A.** 55.3%

**Q.** What about the growth (RXF 393 renal) of the same compound?
**A.** 34.7%

**Q.** What about the growth (SF-268 CNS) of the same compound?
**A.** 47.2%

**Q.** What about the growth (SF-295 CNS) of the same compound?
**A.** 54.5%

**Q.** What about the growth (SF-539 CNS) of the same compound?
**A.** 3.27% (active)

**Q.** And the growth (UACC-257 melanoma)?
**A.** 35.8%

**Q.** And the growth (M14 melanoma)?
**A.** 9.16% (active)

**Q.** `C#COc1cccc(Nc2ncnc3cc(NC(=O)[C@H](C)Cl)ccc23)c1` was tested. Which growth (DU-145 prostate) did it give?
**A.** 20.3% [6.25 µM]

**Q.** And the growth (K-562 leukemia)?
**A.** 99.7% [6.25 µM]

**Q.** And the growth (MALME-3M melanoma)?
**A.** 37.5% [6.25 µM]

**Q.** And the growth (MDA-MB-231 breast)?
**A.** 19.1% [6.25 µM]

**Q.** What about the growth (RXF 393 renal) of the same compound?
**A.** 15.5% [6.25 µM]

**Q.** And the growth (SF-268 CNS)?
**A.** 27.7% [6.25 µM]

**Q.** What about the growth (SF-295 CNS) of the same compound?
**A.** 1.61% [6.25 µM] (active)

**Q.** What about the growth (SF-539 CNS) of the same compound?
**A.** 0.539% [6.25 µM] (active)

**Q.** And the growth (UACC-257 melanoma)?
**A.** 21.2% [6.25 µM]

**Q.** And the growth (M14 melanoma)?
**A.** 11.7% [6.25 µM]
